The target in the test is MAP kinase-activated protein kinase 3 (Homo sapiens) (UniProt Q16644). The settings on record: at 1 µM.
Sequence of MAP kinase-activated protein kinase 3 (Homo sapiens) (Q16644 whole entry, looked up): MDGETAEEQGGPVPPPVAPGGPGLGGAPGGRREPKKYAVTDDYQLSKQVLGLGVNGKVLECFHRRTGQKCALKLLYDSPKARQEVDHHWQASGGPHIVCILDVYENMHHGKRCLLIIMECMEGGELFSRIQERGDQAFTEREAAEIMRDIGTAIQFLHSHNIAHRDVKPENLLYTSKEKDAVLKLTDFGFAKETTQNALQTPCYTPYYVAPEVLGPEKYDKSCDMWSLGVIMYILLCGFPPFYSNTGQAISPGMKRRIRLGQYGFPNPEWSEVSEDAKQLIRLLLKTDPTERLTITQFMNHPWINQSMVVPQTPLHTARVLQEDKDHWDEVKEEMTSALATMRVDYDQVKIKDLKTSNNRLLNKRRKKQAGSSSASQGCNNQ
In the case of `Oc1n[nH]c2nnc(-c3c(-c4ccccc4)nn4ccccc34)cc12`, the residual activity was found to be 98%. As to `Cc1nc2cc3nc(-c4cccs4)cnc3cc2n1C`, the residual activity was found to be 114%.

For `COc1ccc(C(=O)Nc2sc3c(c2C(N)=O)CCCC3)cc1OC`, the residual activity was 71%. With `CO[C@H]1[C@@H](OC)C[C@H](C)[C@@H](OC)C2=CC(=O)C=C(NC(=O)/C(C)=C/C=C/[C@H](OC)[C@@H](OC(N)=O)/C(C)=C/[C@@H]1C)C2=O`, the residual activity came to 110%. With `c1ccc(-c2cnc(Nc3ccc(OCCN4CCCC4)cc3)s2)cc1`, the residual activity turned out to be 118%. For `COc1ccc2c(c1)c(C1=C(c3c[nH]c4ccccc34)C(=O)NC1=O)cn2CCCN(C)C`, the residual activity came out at 103%. In the case of `Cc1cc2ncc(-c3ccccc3)nc2cc1C` it was 135%. With `c1ccc(-c2n[nH]c3c2oc2ccccc23)cc1` the figure was 94%; with `O=C(O)/C=C/c1cc(Br)c(Br)c(Br)c1Br`, 107%. For `CCN(CC)CCCCN1c2ccccc2Oc2ccc(Cl)cc21`, the residual activity was 115%. With `COc1cc2ncnc(Nc3ccc(O)c(Br)c3)c2cc1OC`, the residual activity came out at 124%. On to `O=C(CCCc1ccc(-c2ccccc2F)cc1)Nc1ccc(O)cc1`, for which the residual activity is 100%. In the case of `O=C1Nc2ccc(Br)cc2/C1=C\c1cc2c([nH]1)CCCC2` it was 126%. With `CN[C@@H]1C[C@H]2O[C@@](C)([C@@H]1OC)n1c3ccccc3c3c4c(c5c6ccccc6n2c5c31)C(=O)NC4` the figure was 101%; with `O=C1NC(=O)C(c2cn(CCCn3ccnc3)c3ccccc23)=C1Nc1ccccc1`, 126%. Take `Nc1cccc(-c2cc3c(Oc4cccc(O)c4)ncnc3[nH]2)c1`: the residual activity is 126%.

As to `O=C1c2ccccc2-c2nc3nnnn3nc21`, the residual activity is 105%.

For `CC(C)c1nn(-c2c(Cl)cccc2Cl)c2nc(Cc3ccc(OCCO)cc3)[nH]c(=O)c12`, the residual activity came out at 101%. For the compound `Oc1ccc(-c2nc(-c3ccc(F)cc3)c(-c3ccncc3)[nH]2)cc1`, the residual activity amounted to 127%.

Consider `Cc1ccc(S(=O)(=O)/C=C/C#N)cc1`, for which the residual activity was 94%. On to `Cn1c2ccccc2c2c3c(c4c5ccccc5n(CCC#N)c4c21)CNC3=O`, for which the residual activity amounted to 131%. With `O=C(O)c1ccc2c3c1cccc3c(=O)n1c3ccccc3nc21`, the residual activity is 123%. With `O=C1NC(=O)c2c1c1c3ccccc3[nH]c1n1cncc21` the figure was 86%. In the case of `CC(C)n1cnc2c(NCc3ccccc3)nc(NCCCO)nc21` it was 91%. Turning to `CCOc1cc2ncnc(Nc3cccc(Br)c3)c2cc1OCC`, the residual activity turned out to be 106%.

As for `O=c1cc(-c2cccc3c2Sc2ccccc2S3)oc(N2CCOCC2)c1`, the residual activity was 115%. On to `O=C1c2ccccc2-[n+]2ccc3c([nH]c4ccccc43)c21`, for which the residual activity stood at 115%. As for `Nc1n[nH]c2nc3ccccc3nc12`, the residual activity was 99%. With `Nc1nc(Nc2ccc(S(N)(=O)=O)cc2)nn1C(=O)c1c(F)cccc1F` the figure was 103%.

In the case of `COc1cccc(-c2cc(=O)c3ccccc3o2)c1N`, the residual activity was found to be 122%.

With `CNc1cc2c(Nc3cccc(Br)c3)ncnc2cn1`, the residual activity is 117%. With `O=c1c2ccccc2[nH]c(=S)n1CCN1CCC(=C(c2ccc(F)cc2)c2ccc(F)cc2)CC1` the figure was 89%; with `CCC(=O)Nc1ccc2ncnc(Nc3cccc(Br)c3)c2c1`, 89%; with `N#CCCc1ccc2c(c1)-c1[nH]c3ccc([N+](=O)[O-])cc3c1CC(=O)N2`, 100%. For the compound `C[C@@H](N)[C@H]1CC[C@H](C(=O)Nc2ccncc2)CC1`, the residual activity came to 90%.

Consider `Cc1cc(C)c(/C=C2\C(=O)Nc3ccccc32)[nH]1`, for which the residual activity was determined as 140%.

The values above are taken from ChEMBL document CHEMBL2218924, “A broad activity screen in support of a chemogenomic map for kinase signalling research and drug discovery” (Biochem J, 2013).
